Screening data (PubChem BioAssay)
Most compounds without a hit are left out; they make up all but 4.5% or so of the library.
Rtt109 HAT inh: C. albicans Rtt109 histone acetyltransferase inhibition. purified Rtt109/Vps75, ThioGlo CoA-SH fluorescence, 4 h. inhibition, % at 34.9 µM. hit rate 0.16% among 330,000. AID 540336;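 active means inhibition of at least 50% in every replicate; inconclusive means best replicate reaches 50% inhibition but some replicates fall short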
Target sequence (Q5AAJ8 whole entry, looked up): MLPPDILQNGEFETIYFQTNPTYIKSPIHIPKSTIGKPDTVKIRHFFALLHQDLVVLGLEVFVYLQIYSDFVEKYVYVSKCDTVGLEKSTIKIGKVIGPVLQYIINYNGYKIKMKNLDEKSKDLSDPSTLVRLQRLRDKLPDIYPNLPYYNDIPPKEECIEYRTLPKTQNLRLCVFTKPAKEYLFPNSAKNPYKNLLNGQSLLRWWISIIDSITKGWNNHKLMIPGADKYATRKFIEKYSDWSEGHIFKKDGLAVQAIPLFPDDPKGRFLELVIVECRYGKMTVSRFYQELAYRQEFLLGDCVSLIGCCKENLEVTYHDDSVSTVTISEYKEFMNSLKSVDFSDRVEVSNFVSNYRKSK
ALR H2O2 inh: blocks human ALR sulfhydryl oxidase activity. P55789. inhibition, % (concentration not given with the values). hit rate 3.8% among 290,000. purified ALR, DTT oxidation, H2O2 HRP-luminol luminescence;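 active means mean replicate inhibition above about 79%, with every replicate also reaching it, limit read from the data; inconclusive means only one of the two criteria met; inactive means mean below limit and not every replicate reaching it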
HDAC3 inh: inhibitors of human histone deacetylase 3 | recombinant HDAC3, fluorogenic peptide/trypsin coupled, fluorescence | inhibition, % at 8.3 µM | hit rate 0.15% among 320,000; in the data active means inhibition above about 26%, passing the limit was not always enough; inconclusive means no clear call, values can overlap the other calls
Efflux pump mplx: blocks antifungal efflux pumps in multiplex yeast assay. S. cerevisiae Candida pump triplex, Nile Red efflux. inhibition, % at 10 µM. hit rate 0.44% among 330,000. AID 485275;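 active means plate passing quality check with inhibition over a set limit, or well fluorescence over plate mean plus 4 SD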;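 further: Nile Red retained in pooled yeast measured as flow cytometry median fluorescence; higher means more Nile Red kept so more efflux inhibition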
Rce1 inhib: inhibitors of yeast Ras-converting enzyme. Q03530. yeast membranes, quenched prenylated peptide cleavage fluorescence. calls only. hit rate 0.27% among 290,000;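 active means fall in fluorescence gain of 50% or more versus controls, with final raw signal at or below 3038400; inconclusive means same 50% fall but final raw signal above 3038400; inactive means fall in fluorescence gain under 50%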
Target sequence (Q03530 whole entry, looked up): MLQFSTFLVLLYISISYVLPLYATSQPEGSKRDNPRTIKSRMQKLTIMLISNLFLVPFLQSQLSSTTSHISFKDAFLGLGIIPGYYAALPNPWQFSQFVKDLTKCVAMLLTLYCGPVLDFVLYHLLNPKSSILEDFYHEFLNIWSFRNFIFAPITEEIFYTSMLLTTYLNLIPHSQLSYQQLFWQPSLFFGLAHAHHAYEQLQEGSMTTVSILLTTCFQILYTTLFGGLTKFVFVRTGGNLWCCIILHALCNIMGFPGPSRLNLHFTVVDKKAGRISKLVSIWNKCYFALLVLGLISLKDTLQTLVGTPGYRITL
GRK2 aptamer HTS: blocks RNA aptamer binding to human GRK2. bead flow cytometry, FAM-aptamer displacement from GRK2. hit rate 0.59% among 330,000. inhibition of aptamer binding, % at 10 µM. P25098;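 active means inhibition of aptamer binding above 40%, roughly 3 SD of noise, on plates passing a quality check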;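 further: median bead fluorescence of bound FAM aptamer so fluorescent compounds give negative values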
A number is an active result; i = inactive; ? = inconclusive; nt = no result given; + = active, no number.

SMILES	Rtt109 HAT inh	ALR H2O2 inh	HDAC3 inh	Efflux pump mplx	Rce1 inhib	GRK2 aptamer HTS
COc1ccc(NC(=O)C2CCCCN2N)cc1OC (stereo not drawn)	i	i	i	i	i	i
CCN1C/C(=C/c2ccc(OC)c(O)c2)C(=O)/C(=C/c2ccc(OC)c(O)c2)C1	i	97.8	i	i	i	i
COCC(=O)Nc1nc2ccccc2s1	i	i	i	i	i	i
Nc1c(C(=O)CSc2nc(-c3ccccc3)cs2)c(=O)[nH]c(=O)n1C1CC1	i	i	i	i	nt	i
CC(/C=C1\SC(=S)N(CCCC(=O)Nc2ccc(C(=O)O)c(O)c2)C1=O)=C\c1ccccc1	nt	97	i	i	i	i
CCOC(=O)C1CCCN(S(=O)(=O)c2cc3[nH]c(=O)c(=O)[nH]c3cc2C)C1 (stereo not drawn)	i	i	i	i	+	i
COc1ccc(NC2CCCN(C(=O)CCc3ccncc3)C2)cc1OC (stereo not drawn)	i	95.0	i	i	i	i
CCn1c(N)nc2ccccc21	i	i	i	i	i	i
CC(=O)N/N=C/c1cc(C)n(-c2ccc(Br)cc2)c1C	i	98	i	i	i	i
CCCCn1c(N)c(N(CCOC)C(=O)CC(NC(=O)c2ccccc2Cl)c2ccccc2)c(=O)[nH]c1=O (stereo not drawn)	i	nt	nt	nt	nt	nt
COc1ccc(NC(=O)CSc2nc3c(c(=O)n2C)SCC3)cc1OC	i	99	i	i	i	i
COCCNc1nnc(SCC(=O)NC(=O)c2ccccc2OC)s1	i	i	i	i	i	i
COC(=O)c1cc(C)ccc1OCc1ccc([N+](=O)[O-])cc1	i	i	i	i	i	i
O=C1c2ccccc2NC(c2ccc(O)c(O)c2)N1c1ccccc1Cl (stereo not drawn)	i	99.6	i	i	i	i
NNc1nc(-c2ccccc2)cs1	nt	99	nt	i	i	i
Cc1ccc(NC2CCCN(C(=O)CN3C(=O)c4ccccc4C3=O)C2)cc1C (stereo not drawn)	i	92.6	i	i	i	i
Cc1ccc(C)c(S(=O)(=O)Nc2ccc(O)c(C(=O)O)c2)c1	i	i	i	i	i	i
Cn1nnnc1SCC(=O)Nc1ccc2c(c1)OCO2	i	nt	i	i	i	i
O=C(NNC(=O)c1ccccc1[N+](=O)[O-])c1ccc(NC(=O)c2ccccc2)cc1	i	i	i	i	i	i
CC(C)(C)c1nnc2sc(SCC(=O)N3CCc4ccccc43)nn2c1=O	i	i	i	i	i	i
CCNC(=S)/C(=C(/[O-])c1ccc([N+](=O)[O-])cc1)[n+]1ccccc1	i	99.0	i	i	nt	i
CC(CC(=O)N1CCc2ccccc21)S(=O)(=O)c1ccc2c(c1)NC(=O)CO2 (stereo not drawn)	i	i	i	i	i	i
Cc1noc(C)c1S(=O)(=O)Nc1ccc2c(c1)CC(=O)N([C@H](C)CO)C[C@H](C)[C@@H](CN(C)CC1CC1)O2	i	i	i	i	nt	i
CC1CCCN(S(=O)(=O)c2ccc(C(=O)Nc3nnc(C4=COCCO4)o3)cc2)C1 (stereo not drawn)	i	98	i	i	i	i
COc1ccc(NC(=O)CSCC(=O)N(C)CCOc2ccc(Cl)cc2)cc1	i	i	i	i	i	i
SMILES	Rtt109 HAT inh	ALR H2O2 inh	HDAC3 inh	Efflux pump mplx	Rce1 inhib	GRK2 aptamer HTS
C=CCn1c(NC(=O)CC)c(C(=O)OCC)sc1=S	i	i	i	i	i	i
CCn1c(CNC(C)=O)nnc1SCC(=O)c1ccc(Br)cc1	i	96.3	i	i	i	i
CCN(CC)c1ccc(/C=C2\NC(=O)NC2=O)cc1	i	98.9	i	i	i	i
O=C1N(c2ccccc2)C[C@@H]2C[C@@H](c3cc4ccccc4o3)N3CCC[C@@]123	i	nt	nt	nt	i	nt
CC(C)Cn1c(=S)[nH]c2ccccc2c1=O	i	i	i	i	i	i
O=C(Nc1ccc(Nc2ccccc2)cc1)N1CCOCC1	i	99	i	i	i	i
CCCCOP(=O)(c1ccc(N(C)C)cc1)C(O)c1ccc(N(C)C)cc1 (stereo not drawn)	i	92.3	i	i	i	i
O=C(Nc1ccc(Cl)c(S(=O)(=O)N2CCOCC2)c1)c1ccncc1	i	i	i	i	nt	i
CCCn1c(N)c(N(CCOC)C(=O)c2ccc(S(=O)(=O)N3CCOCC3)cc2)c(=O)[nH]c1=O	i	nt	nt	nt	nt	nt
Cc1cc(-c2n[nH]c(=S)o2)c(C)n1-c1ccccc1	nt	95.0	i	i	i	i
Cc1ccc2c(c1)[nH]c1c(N3CCN(Cc4ccccc4)CC3)ncnc12	i	98	i	i	nt	i
Cc1ccc(NC(=O)CCn2c(=S)oc3ccccc32)cc1F	i	i	i	i	i	i
Nc1nonc1-n1nnc(C(=O)N/N=C/c2cc(Br)cs2)c1-c1ccccc1	i	nt	i	i	i	i
O=C1c2ccccc2NC(c2ccc(-c3cccc([N+](=O)[O-])c3)o2)N1O (stereo not drawn)	i	90	i	i	i	i
Cc1cc(NC(=O)CCCn2nc([N+](=O)[O-])c(Cl)c2C)no1	52	i	nt	i	i	i
COc1ccc(OCc2nnc(SCC(=O)Nc3cccc(C(C)=O)c3)o2)cc1	i	99	i	i	nt	i
CCOc1ccc2nc(COC(=O)c3ccncc3)c(C(=O)c3ccccc3)[n+]([O-])c2c1	nt	i	i	i	i	i
O=C(NCc1ccccc1Cl)C1CCC(CNc2c(N3CCOCC3)c(=O)c2=O)CC1 (stereo not drawn)	i	i	i	i	i	i
O=C(C[n+]1cc(-c2ccc(Cl)cc2)n2c1CCC2)N1c2ccccc2Sc2ccccc21	i	i	i	i	i	i
COc1ccc(N2CCN(C(=O)CN3C(=O)NC(C)(C4CC4)C3=O)CC2)cc1 (stereo not drawn)	i	nt	i	i	nt	i
COc1ccc(OC)c(C2=NS(=O)(=O)N(C)C(C(=O)NCc3ccco3)=C2)c1	i	i	i	i	i	i
Cc1ccc(NCc2nnc(SCC(N)=O)n2CC2CCCO2)c(C)c1 (stereo not drawn)	i	88.9	i	i	i	i
CCOc1ncccc1C(=O)OCC(=O)N1CCC(C)CC1	i	nt	i	i	nt	i
CCOC(=O)C(C)Sc1ncnc2c1nnn2-c1ccc(F)cc1 (stereo not drawn)	i	96.4	i	i	i	i
COc1ccc(N=Cc2nc(-c3ccco3)oc2O)cc1	i	91.5	i	i	i	i
SMILES	Rtt109 HAT inh	ALR H2O2 inh	HDAC3 inh	Efflux pump mplx	Rce1 inhib	GRK2 aptamer HTS
COc1ccc(C2CC(=O)C(C=NCCO)=C(O)C2)cc1OC (stereo not drawn)	i	i	i	i	i	i
CSc1cccc(NC(=O)Nc2ccccc2C(N)=O)c1	i	91.5	nt	i	i	i
COc1ccc(Cn2c(/C=C/c3ccccc3)nc3ccccc32)cc1	i	i	i	i	?	i
O=C(Nc1nccs1)C(Br)C(Br)c1ccccc1 (stereo not drawn)	i	i	i	i	i	i
Cn1cnc([N+](=O)[O-])c1Sc1ccc(Br)cc1	i	98	i	i	i	i
COc1cccc(N2CCN(C(=O)c3ccc(CS(=O)Cc4ccccc4Cl)o3)CC2)c1 (stereo not drawn)	i	i	i	i	i	i
